Shown are actives, neighbours in structure and some others; about 11% of the full set was active somewhere.
CBFb RUNX1 block: inhibitors of human CBF-beta and RUNX1 interaction; AlphaScreen CBFb-His/RUNX1-biotin binding, biochemical; Potency, µM (series often up to 59.8 µM), without a hit: at the highest dose activity, negative = inhibition, usual class: inhibitors; 230,000 tested, under 10 active; note: % of control where 0% means no effect
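Compounds were screened at multiple concentrations against a preformed CBF-beta(His)/RUNX1(biotin) complex (30 nM of each) for 15 min at room temperature, followed by 90 min with nickel and streptavidin beads and AlphaScreen reading.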
PNC inhibitor: perinucleolar compartment assembly inhibition; PC3M PTB-GFP, PNC prevalence imaging, 16 h; active compounds read low; activity change (PNC), negative = inhibition, % at 10 µM; hit rate 3.1% among 140,000; AID 2417;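 active = readout at or below -70, meaning at least 70% loss of cells showing the perinucleolar compartment, a nuclear body marking cancer cells; inconclusive = readout between -30 and a set limit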;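 note: plate controls were DMSO wells for no effect and camptothecin positive control wells for full effect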
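PC3M cells stably expressing PTB-GFP, 750–1000 cells/well, treated 16 h at 37 °C with compound (23 nl of library stock), in duplicate. After paraformaldehyde fixation and Hoechst stain, imaged at 20x; PNC prevalence scored by image analysis.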
HttQ103 aggreg: mutant huntingtin aggregation inhibition | Potency, µM (top dose mostly 46.1 µM), without a hit: at the highest dose activity change, negative = inhibition, actives largely listed as inhibitors | hit rate 1.1% among 220,000 | PC12 HttQ103-GFP aggregates, Acumen cytometry, 40 h | AID 1688; note: potency is the fitted concentration of half-maximal effect; % is set by controls: 0 for no effect and ±100 for the full control effect; nearly all actives have a fitted effect of over 60% in size
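Ecdysone-promoter PC12 model expressing HTT exon 1 Q103 fused to GFP, induced by tebufenozide at 100 nM final. Compounds titrated; aggregates sized 1–25 µm scored on a 488 nm laser cytometer.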
HPGD block: HPGD (human) dehydrogenase inhibition; P15428; purified HPGD, NADH fluorescence kinetic, PGE2 substrate; Potency, µM, without a hit: at the top dose activity change, negative = inhibition, actives largely listed as inhibitors; hit rate 4.3% among 150,000; active = well fitted inhibition curve with a large enough effect, not every such curve was filed as active; inconclusive = small, poorly fitted or top-dose-only effect, or another doubt; inactive = no such curve, though single readings can be large or run the other way; note: potency is the fitted concentration of half-maximal effect; % is set by controls: 0 for no effect and ±100 for the full control effect
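NADH formation kinetics: reaction with 30 uM PGE2 and 1 mM NAD+ (final), 20 nM enzyme, Tris-HCl pH 8 with Tween 20, after 15 min compound preincubation at room temperature. Fluorescence change, last versus first of five reads.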
ALDH1A1 inh: inhibitors of human aldehyde dehydrogenase 1A1; hit rate 7.3% among 220,000; Potency, µM (top dose mostly 75.3 µM), inactives show top-dose activity, negative = inhibition, actives largely listed as inhibitors; Purified ALDH1A1, NADH fluorescence, propionaldehyde substrate; P00352; active = well fitted inhibition curve with a large enough effect, not every such curve was filed as active; inconclusive = small, poorly fitted or top-dose-only effect, or another doubt; inactive = no such curve, though single readings can be large or run the other way;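 note: potency is the fitted concentration of half-maximal effect; plate controls were no enzyme wells and a reference inhibitor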
Target sequence (P00352 whole entry, looked up): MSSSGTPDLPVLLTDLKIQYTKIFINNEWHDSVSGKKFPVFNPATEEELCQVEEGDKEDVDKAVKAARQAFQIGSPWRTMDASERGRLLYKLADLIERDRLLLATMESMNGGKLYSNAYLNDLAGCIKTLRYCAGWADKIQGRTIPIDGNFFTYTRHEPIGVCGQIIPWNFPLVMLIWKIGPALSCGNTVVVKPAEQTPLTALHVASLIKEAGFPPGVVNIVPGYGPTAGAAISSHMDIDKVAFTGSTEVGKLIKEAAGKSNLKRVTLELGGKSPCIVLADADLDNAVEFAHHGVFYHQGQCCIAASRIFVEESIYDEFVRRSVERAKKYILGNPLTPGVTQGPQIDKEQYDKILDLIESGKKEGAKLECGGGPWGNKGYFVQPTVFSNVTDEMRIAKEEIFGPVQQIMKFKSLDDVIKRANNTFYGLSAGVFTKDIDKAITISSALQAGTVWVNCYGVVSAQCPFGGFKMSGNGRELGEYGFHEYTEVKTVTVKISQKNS
HTT ATP protect: cytoprotection in Huntington HTT-Q103 PC12 cell model; PC12 HTT-Q103 induced, cytoprotection, ATP luminescence, 40 h; Potency, µM (titrated, usually from 56.4 µM), for inactives: cytoprotection (ATP increase), hits mostly activators; hit rate 0.14% among 230,000; AID 1471; note: potency is the fitted concentration of half-maximal effect; % of control where 0% means no effect; nearly all actives have a fitted effect of over 45% in size
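PC12 cells with ecdysone-inducible HTT exon 1 Q103-GFP, induced with 100 nM tebufenozide and co-treated with library compounds in a dose series (1536-well, 1500 cells/well). Cytoprotection read as ATP content by ATPlite luminescence.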
Starred values were filed as active, the others as inactive; [ ] = remark or other dose. Unless noted, calls come from the whole dose curve; as a rule, active = well fitted curve in the direction sought with a large enough effect; inconclusive = small, poorly fitted or top-dose-only effect, or another doubt; inactive = no such curve, though single readings can be large; an effect the other way counts as inactive or inconclusive.

For COc1cc(/C=C/C(=O)OCC(=O)Nc2cc(C(F)(F)F)ccc2N2CCOCC2)ccc1O the results were CBFb RUNX1 block 8%, PNC inhibitor 42, HttQ103 aggreg 12%, HPGD block -9%, ALDH1A1 inh 3% and HTT ATP protect 8%[10 µM].
For CCn1c(SCC(=O)c2ccccc2)nnc1-c1cc2cc(Br)ccc2o1 the results were CBFb RUNX1 block 5%, PNC inhibitor 13, HttQ103 aggreg -32%, HPGD block -21%, ALDH1A1 inh inconclusive and HTT ATP protect -15%[0.074 µM].
For O=C(Nc1ccc(S(=O)(=O)Nc2nccs2)cc1)c1cccc(N2C(=O)c3ccccc3C2=O)c1 the results were CBFb RUNX1 block -2%, HttQ103 aggreg 19% and ALDH1A1 inh 7.1µM*.
Cc1ccc(C(=O)N2CCN(c3ccc(NC(=O)COc4ccccc4C)cc3)CC2)cc1 was read as CBFb RUNX1 block 3%, HttQ103 aggreg inconclusive, ALDH1A1 inh inconclusive and HTT ATP protect -20%.
CCCCCCCCCCCCCCCC(=O)NCCCC(=O)O was read as CBFb RUNX1 block -6%, HPGD block -3%, ALDH1A1 inh 6% and HTT ATP protect -10%.
For O=C(/C=C/c1ccco1)NC(=S)Nc1cccc([N+](=O)[O-])c1 the results were CBFb RUNX1 block inconclusive, PNC inhibitor inconclusive, HttQ103 aggreg 7%, HPGD block 18µM*, ALDH1A1 inh 0% and HTT ATP protect -17%[10 µM].
`Cc1cccc(NC(=O)CC(C)(C)C)c1` gave CBFb RUNX1 block 6%, PNC inhibitor inconclusive, HttQ103 aggreg -3%, HPGD block 16µM*, ALDH1A1 inh -2% and HTT ATP protect -12%[10 µM].
`COc1ccc(-c2nnc(OCc3ccccc3)c3ccccc23)cc1` gave CBFb RUNX1 block 5%, PNC inhibitor -88*, HttQ103 aggreg inconclusive, HPGD block -21%, ALDH1A1 inh inconclusive and HTT ATP protect 21%[10 µM].
COc1cc2c(cc1OC)CN(CC(=O)NC(=O)NCc1ccccc1)CC2 was read as CBFb RUNX1 block -11%, HttQ103 aggreg 4%, ALDH1A1 inh 28µM* and HTT ATP protect -19%.
For COc1ccc(CN=Cc2[nH]c3ccc(Br)c(Cl)c3c2O)cc1 the results were CBFb RUNX1 block 8%, PNC inhibitor inconclusive, HttQ103 aggreg 12%, HPGD block inconclusive, ALDH1A1 inh 4µM* and HTT ATP protect 0%[10 µM].
COCCNC(=O)C(c1ccc(Cl)cc1)N(CCOC)C(=O)CCC(=O)Nc1nccs1 (configuration not stated) was read as CBFb RUNX1 block 1%, HttQ103 aggreg 0%[9.22 µM], ALDH1A1 inh 9% and HTT ATP protect 12%[10 µM].
Nc1nnc(CCS(=O)(=O)c2cc(Cl)ccc2Cl)s1 was read as CBFb RUNX1 block -8%, PNC inhibitor inconclusive, HttQ103 aggreg 22%, HPGD block -20%, ALDH1A1 inh 25µM* and HTT ATP protect -35%[10 µM].
For O=C(O)CCCNC(=O)OCc1ccccc1 the results were CBFb RUNX1 block 2%, PNC inhibitor -24, HttQ103 aggreg inconclusive, HPGD block 0%, ALDH1A1 inh 8% and HTT ATP protect -10%[0.074 µM].
Cc1sc2ncnc(N3CCC(C)CC3)c2c1C was read as CBFb RUNX1 block 12%, PNC inhibitor -13, HttQ103 aggreg -1%, HPGD block 22µM*, ALDH1A1 inh 3% and HTT ATP protect -35%[10 µM].
`CCSc1nc(=S)cc(C)[nH]1` gave CBFb RUNX1 block 5%, HttQ103 aggreg 27%[9.22 µM], ALDH1A1 inh 28µM* and HTT ATP protect 16%[10 µM].
Screening COC(=O)c1ccccc1NC(=O)CSc1nnc(Cc2ccc(Cl)cc2)o1 returned CBFb RUNX1 block 18%, PNC inhibitor inconclusive, HttQ103 aggreg 7%, HPGD block 28µM*, ALDH1A1 inh 20µM* and HTT ATP protect 6%[10 µM].
Screening O=C1C2ON(c3ccccc3)C(c3ccccc3F)C2C(=O)N1c1ccccc1 (configuration not stated) returned CBFb RUNX1 block -2%, PNC inhibitor -6, HttQ103 aggreg 12%, HPGD block -14%, ALDH1A1 inh -9% and HTT ATP protect 2%[0.074 µM].
O=C(CCl)NCCN1C(=O)S/C(=C\c2cccnc2)C1=O was read as CBFb RUNX1 block inconclusive, HttQ103 aggreg inconclusive, ALDH1A1 inh 1.6µM* and HTT ATP protect -17%.
CC12CCC=CC1C(c1ccc3ccccc3c1)N(Cc1ccccc1)C2=O (configuration not stated) was read as CBFb RUNX1 block 1%.
For CCNc1ncc2nc(-c3ccc(OC)cc3)c(=O)n(-c3ccc(OC)cc3)c2n1 the results were HPGD block inconclusive, ALDH1A1 inh inconclusive and HTT ATP protect 24%.
COCCCn1c(SCC(=O)Nc2ccc(C(=O)OC)cc2)nc2ccccc2c1=O was read as CBFb RUNX1 block 3%, PNC inhibitor -117*, HttQ103 aggreg 0%, HPGD block -15%, ALDH1A1 inh inconclusive and HTT ATP protect -17%[10 µM].
COc1cccc(C(=O)N2CCOCC2)c1OC was read as CBFb RUNX1 block 7%, HttQ103 aggreg 14%[9.22 µM], ALDH1A1 inh 1% and HTT ATP protect 30%[10 µM].
For O=C(CSCc1ccccc1Cl)N/N=C/c1ccco1 the results were CBFb RUNX1 block -1% and ALDH1A1 inh 25µM*.
`COc1ncc2nc(-c3ccc(F)cc3)c(=O)n(C3CC3)c2n1` gave ALDH1A1 inh inconclusive and HTT ATP protect -4%.
O=C(Nc1nnc(-c2ccccc2F)s1)C1CCCO1 (configuration not stated) was read as CBFb RUNX1 block 2%, PNC inhibitor 52, HttQ103 aggreg -14%, HPGD block -20%, ALDH1A1 inh 20µM* and HTT ATP protect -6%[1.9 µM].
